Results filed as inconclusive are left out. Activity calls are given as the source filed them. Calls come from the whole dose curve; as a rule, active = well fitted inhibition curve with a large enough effect; inconclusive = small, poorly fitted or top-dose-only effect; inactive = flat fitted curve, though single readings scatter.
Assays:
CRL-7250 [1] = test: Cytotoxic Profiling of Annotated Libraries Using Quantitative High-Throughput Screening (AID 1296008); details: Five cell lines viability, CellTiter-Glo ATP luminescence, 48-72 h; max response: stronger effect = lower value; for max response: % is set by controls: 0 for no effect and ±100 for the full control effect
Procedure, shortened: (§1)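 Cells exposed to compounds for 48 or 72 hr at 37 degrees Celsius. Viability read as ATP-coupled luminescence with CellTiter-Glo after 10 min at room temperature.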

HEK293 = test: as above; details: Five cell lines viability, CellTiter-Glo ATP luminescence, 48-72 h; max response: stronger effect = lower value
Procedure, shortened: as §1

HaCat = test: as above; details: Five cell lines viability, CellTiter-Glo ATP luminescence, 48-72 h; max response: stronger effect = lower value
Procedure, shortened: as §1

KB-3-1 = test: as above; details: Five cell lines viability, CellTiter-Glo ATP luminescence, 48-72 h; max response: stronger effect = lower value
Procedure, shortened: as §1

NIH3T3 = test: as above; details: Five cell lines viability, CellTiter-Glo ATP luminescence, 48-72 h; max response: stronger effect = lower value
Procedure, shortened: as §1

CRL-7250 [2] = test: qHTS assay to identify novel small-molecules to repurpose for Merkel cell carcinoma treatment (AID 1296009); details: MCC and control cell lines, CellTiter-Glo viability, 72 h; at 44.8 µM (top of the series) unless noted
Procedure, shortened: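 CellTiter-Glo luminescence after 72 hr compound exposure at 37 degree celsius gave cell viability. Libraries NPC and MIPE were run as 8- and 11-point dose responses; RLUs normalized to DMSO (negative) and no-cell (cytotoxicity) controls.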

Measured: max response
Note: nearly all actives have a fitted effect of over 60% in size.

COC(=O)C12C(=O)C(C)(O)C(=O)C1(C)C(C)=CC1C34CCC(OC3=O)C(C)(CO)C4CCC12C (configuration not stated)
inactive: CRL-7250 [1] | HEK293 4.01% | HaCat 0.667% | KB-3-1 | NIH3T3 | CRL-7250 [2] inactive [at 17.4 µM]

CN1C(=O)N(c2ccc(C#N)c(C(F)(F)F)c2)C(=O)[C@]1(CO)c1ccccc1
inactive: CRL-7250 [1] | HEK293 -8.53% | HaCat 1.18% | KB-3-1 | NIH3T3 | CRL-7250 [2]

COCC1OC(=O)c2coc3c2C1(C)C1=C(C3=O)C2CCC(=O)C2(C)CC1O (configuration not stated)
inactive: all assays above

COC(=O)C1(C)CCC(O)C2(C)c3cc(O)c(C(C)C)cc3C(O)C(OC(C)=O)C12 (configuration not stated)
inactive: CRL-7250 [1] | HEK293 3.05% | HaCat | KB-3-1 | NIH3T3 3.45% | CRL-7250 [2] inactive [at 17.4 µM]

C=C1[C@@H]2CC[C@@]3(C)[C@H](c4ccoc4)OC(=O)C[C@]13O[C@H]1CC(=O)C(C)(C)[C@H](C(OC(C)=O)C(=O)OC)[C@]12C (some centres not stated)
inactive: CRL-7250 [1] | HEK293 -1.58% | HaCat | KB-3-1 -6.59% | NIH3T3 -2.92% | CRL-7250 [2] inactive [at 17.4 µM]

CCc1[nH]c2ccc(OC)cc2c1CCN(C)C
inactive: CRL-7250 [1] 2.45% | HEK293 -15.9% | HaCat 1.59% | KB-3-1 -6.67% | NIH3T3

C[C@H](NC(=O)Cc1cc(F)cc(F)c1)C(=O)N[C@@H]1N=C(c2ccccc2)c2ccccc2N(C)C1=O
inactive: CRL-7250 [1] | HEK293 -14.2% | HaCat | KB-3-1 4.54% | NIH3T3 -0.0571% | CRL-7250 [2]

C/C=C(\C)C(=O)O[C@H]1[C@H](OC(C)=O)[C@]2(CO)[C@H](O)[C@H](O)[C@]3(C)C(=CCC4[C@@]5(C)CC[C@H](O[C@@H]6O[C@H](C(=O)O)[C@@H](O)[C@H](O[C@@H]7OC[C@H](O)[C@H](O[C@@H]8OC[C@H](O)[C@H](O)[C@H]8O)[C@H]7O)[C@H]6O[C@@H]6O[C@H](CO)[C@@H](O)[C@H](O)[C@H]6O)C(C)(C)C5CC[C@]43C)[C@@H]2CC1(C)C (some centres not stated)
inactive: CRL-7250 [1] 4.83% | HEK293 | HaCat 3.31% | KB-3-1 | NIH3T3

CC(CCc1ccc(O)cc1)O[C@@H]1O[C@H](CO[C@H]2OC[C@](O)(CO)[C@H]2O)[C@@H](O)[C@H](O)[C@H]1O (some centres not stated)
inactive: CRL-7250 [1] | HEK293 | HaCat | KB-3-1 6.77% | NIH3T3 3.14% | CRL-7250 [2] inactive [at 17.4 µM]

From PubChem BioAssay (NCATS)
